Results on 79 compounds are retold here after PubChem BioAssay AID817 (Emory University Molecular Libraries Screening Center, 2007).

Hit rate of the full screen: of about 140,000 compounds, about 300 (0.21%) were called active.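 The calls were made as follows: active = z-score above 3 at both the 24 hr and the 30 hr optical density reads; inactive = the rest, inconclusive results apart.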 Shown is part of a subset that was picked to be rich in actives.

The assay in a line: restorers of sdo1-deficient yeast growth – S. cerevisiae, bone marrow failure model, primary screen (AID 817).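 Also: z-score against mean and SD of all compound wells on the same plate.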 The following applies: S. cerevisiae sdo1-depleted JHY4D growth rescue, at 10 µM, stronger effect = higher value, pdr5 snq2 efflux-pump mutant strain.
Setting [1] is: OD600, measured here: growth rescue at 24 h.

Take `O=C(N/N=C/c1ccc2c(c1)OCO2)c1ccc(Cn2cc([N+](=O)[O-])cn2)o1`: the z-score was 0.69 (inactive) (OD600 30 h) and -0.21 under setting [1].
`O=C(CN1CCN(S(=O)(=O)c2ccc(Br)cc2)CC1)Nc1ccccc1C(=O)c1ccccc1`: the z-score reads like this: (OD600 30 h) -0.96 (inactive); under setting [1], -0.1.
For `O=C(Nc1ccccc1Cl)c1ccccc1S(=O)(=O)c1ccccc1[N+](=O)[O-]` the same measures were 0.14 (inactive) and 0.15.
For `NC(=S)N/N=C/c1coc2cc(Cl)ccc2c1=O`, in that order: -1.25 (inactive) and -1.16.
For `Cc1cccc(C(=O)OCC(=O)Nc2sc3c(c2C#N)CCC3)c1`, in that order: 1.54 (inactive) and 1.79.
With `COc1ccc(OC(C)C(=O)NCCc2nc3ccccc3[nH]2)cc1` (stereo not drawn), the z-score was 0.82 (inactive) (OD600 30 h) and -0.04 under setting [1].
For `COc1ccc(C)cc1Nc1nc(-c2c(C)[nH]c3ccccc23)cs1`, in that order: -0.39 (inactive) and -0.09.
For `CC(C)=C(NC(=O)c1ccccc1)C(=O)N/N=C(\C)c1ccccc1O`, in that order: 1.49 (inactive) and 2.26.
For `O=C(O)c1ccc(N=NN2CCOCC2)cc1`, in that order: -0.02 (inactive) and -0.59.
On to `CCOc1cc(NC(=S)NCCCOC)c(OCC)cc1NC(=O)c1ccco1`, for which the z-score is 0.22 (inactive) (OD600 30 h) and -0.09 under setting [1].
For `CCc1cccc(CC)c1NC(=S)NCc1ccc2[nH]c(C)cc2c1` the same measures were -0.04 (inactive) and 0.97.
For `Cc1ccc(Nc2cc(C)nc3c(C)ccc([N+](=O)[O-])c23)cc1` the same measures were -2.1 (inactive) and -1.28.
For `C=CCN(c1ccc(C(=O)Nc2cc(C)cc(C)c2)cc1)S(C)(=O)=O` the same measures were -0.5 (inactive) and -0.78.
With `COc1ccc2c(CN3CCN(S(=O)(=O)c4cccs4)CC3)cc(=O)oc2c1`, the z-score is -1.29 (inactive) (OD600 30 h) and -1.27 under setting [1].
`CC1CCCC(NC(=O)COC(=O)[C@@H]2CC(O)CN2S(=O)(=O)c2ccc3c(c2)OCCO3)C1C` (stereo partly drawn): the z-score is 1.03 (inactive) (OD600 30 h) and 1.42 under setting [1].
For `Cc1ccc(C)c(NC(=O)CCC(=O)NNC(=O)c2cccs2)c1` the same measures were 0.52 (inactive) and -0.15.
Consider `O=C(NC(=S)N1CCN(Cc2ccccc2)CC1)c1ccccc1`, for which the z-score reads like this: (OD600 30 h) 0.36 (inactive); under setting [1], 0.18.
For `S=C(NCCc1ccccc1)NCc1ccccc1Cl`, in that order: -1.82 (inactive) and -1.22.
For `COCCOC(=O)c1c(C)oc2cc(Br)c(OCC(N)=O)cc12` the same measures were 0.6 (inactive) and 0.18.
For `Cc1ccc(-c2nnc(SCC(=O)N/N=C/c3cccs3)n2-c2ccc(C)cc2)cc1` the same measures were 0.44 (inactive) and 0.52.
With `Cc1sc2nc(CC(N)=O)[nH]c(=O)c2c1-c1ccccc1`, the z-score runs as follows: (OD600 30 h) 0.91 (inactive); under setting [1], 0.6.
For `O=C(/C=C/c1ccccc1[N+](=O)[O-])NCC1CCCO1` (stereo not drawn) the same measures were 1.67 (inactive) and 2.05.
For `CN(C)C(CNC(=O)c1ccc(S(=O)(=O)NCc2ccco2)cc1)c1ccccc1` (stereo not drawn), in that order: 0.96 (inactive) and 0.68.
As for `COc1cc(OC)c(C(=O)OC(C)C(=O)Nc2cc(C(F)(F)F)ccc2Cl)cc1OC` (stereo not drawn), the z-score (OD600 30 h) was -0.55 (inactive) and the z-score under setting [1] is -0.89.
For `CCC(C)C(=O)Nc1cc([N+](=O)[O-])ccc1Cl` (stereo not drawn) the same measures were 0.25 (inactive) and -0.26.
For `O=C1NC(c2ccccc2)CCC1(Cl)Cl` (stereo not drawn), the z-score (OD600 30 h) is 0.83 (inactive) and the z-score under setting [1] is -0.01.
For `CCc1ccccc1NC(=O)CN(C)C(=O)COc1ccc(C)nc1[N+](=O)[O-]` the same measures were -0.39 (inactive) and -0.24.
For `COc1ccc(-c2nnco2)cc1OC` the same measures were 12.4 (active) and 7.83.
For `COc1cc(/C=C/C(=O)OCC(=O)Nc2cccc(Oc3ccccc3)c2)ccc1O`, in that order: -0.4 (inactive) and 0.4.
Regarding `C=CCn1c(SCc2ccc(Cl)c(Cl)c2)nnc1C(CO)NC(=O)c1ccc(OC)cc1` (stereo not drawn), the z-score is 0.22 (inactive) (OD600 30 h) and -0.41 under setting [1].
For `CC(=O)c1cc(-c2ccccc2)n(CCC(=O)NC2CCCCCC2)c1C` the same measures were -1.63 (inactive) and -1.27.
For `C=CCc1ccccc1OCC(=O)N/N=C/c1ccccc1OCC` the same measures were 0.63 (inactive) and 0.43.
`CC(C)CCNC(=O)c1cccnc1Sc1ccccc1`: the z-score (OD600 30 h) is 0.7 (inactive) and the z-score under setting [1] was 0.32.
For `COc1ccc(COC(=O)N/N=C(\C)CC(=O)Nc2ccc(Cl)cc2)cc1` the same measures were -0.6 (inactive) and -0.79.
For `CC(NC(=S)Nc1ccccc1)C1COc2ccccc2O1` (stereo not drawn) the same measures were -0.7 (inactive) and 0.37.
For `CCc1nnc(NC(=O)[C@@H](NC(=O)c2cccc(C)c2)C(C)C)s1` the same measures were 0.02 (inactive) and -0.75.
On to `CN1CCN(C(=O)/C(=C\c2cccs2)NC(=O)c2cccs2)CC1`, for which the z-score (OD600 30 h) is 0.48 (inactive) and the z-score under setting [1] was 0.2.
`O=C(COC(=O)c1cc(=O)[nH]c2ccccc12)Nc1nc(-c2cccc(Br)c2)cs1`: the z-score is -0.47 (inactive) (OD600 30 h) and -0.07 under setting [1].
For `O=S(=O)(/N=C(/Nc1ccccn1)c1ccccc1)c1ccc(Cl)cc1`, in that order: 5.14 (active) and 4.98.
As for `COCCn1c(=O)[nH]c(=O)c2cc(C(=O)c3cc(OC)ccc3O)cnc21`, the z-score runs as follows: (OD600 30 h) 0.16 (inactive); under setting [1], 0.23.
For `CCCn1c(C)cc(/C=C(\C#N)C(=O)OCC(=O)Nc2cc(OC)c(OC)c(OC)c2)c1C`, in that order: -0.22 (inactive) and -0.65.
Take `O=C(CSc1nnc(-c2ccncc2)o1)NCc1ccc(Cl)cc1`: the z-score runs as follows: (OD600 30 h) 0.26 (inactive); under setting [1], -0.05.
For the compound `Cc1ccc(C)c(OCC(=O)N2CCN(C(=O)c3ccco3)CC2)c1`, the z-score was 2.17 (inactive) (OD600 30 h) and 2 under setting [1].
For `COc1cccc(NC(=O)C(Sc2nc3ccccc3c(=O)n2CC(C)C)c2ccccc2)c1` (stereo not drawn), in that order: -1.02 (inactive) and -0.31.
For `CCOC(=O)CNC(=O)/C=C/c1c(Cl)cccc1Cl`, in that order: -0.54 (inactive) and -0.72.
For `Cc1ccccc1NC(=S)N(CCCN1CCOCC1)Cc1cccs1` the same measures were 0.26 (inactive) and 0.42.
Turning to `CC(=O)NS(=O)(=O)c1ccc(NC(=O)C2C3C=CC(C3)C2C(=O)O)cc1` (stereo not drawn), the z-score was -0.71 (inactive) (OD600 30 h) and -0.47 under setting [1].
For `Cc1[nH]c2ccccc2c1C(=O)CSCC(=O)O` the same measures were 10.5 (active) and 8.73.
For `CCOc1ccc2c(=O)c(-c3ccc4c(c3)OCCCO4)c(C)oc2c1` the same measures were 0.07 (inactive) and -0.34.
For `CCOC(=O)c1c(/N=C/C2C(=O)CC(C)(C)CC2=O)sc(C)c1C` the same measures were 0.94 (inactive) and 1.36.
As to `COC(=O)c1cc(C(=O)N(Cc2ccccc2)c2ccccn2)cc([N+](=O)[O-])c1`, the z-score was -0.07 (inactive) (OD600 30 h) and -0.08 under setting [1].
For `O=C(NC(=S)NC1CCSC1=O)c1ccccc1F` (stereo not drawn), in that order: 1.34 (inactive) and 0.37.
For `Cc1cc(C)cc(NC(=S)NCc2ccc(F)cc2)c1` the same measures were -0.44 (inactive) and -0.91.
For `CCCC1OC23CCCCC2C(C#N)(C#N)C1(C#N)C(=N)O3` (stereo not drawn), in that order: 0.28 (inactive) and 0.9.
Turning to `NC(=O)CCC(NS(=O)(=O)c1ccc(Cl)cc1)C(=O)NCc1ccccc1Cl` (stereo not drawn), the z-score runs as follows: (OD600 30 h) -0.28 (inactive); under setting [1], -1.21.
For `COc1ccc(NC(=O)CC2C(=O)OCC3CCCCN32)cc1Cl` (stereo not drawn) the same measures were 0.14 (inactive) and -0.04.
For `CC(C)NC(=S)N1CCN(S(C)(=O)=O)CC1` the same measures were 0.56 (inactive) and 0.03.
For `CCCCC(=O)N/N=C(\C)CC(=O)Nc1cc(Cl)ccc1OC` the same measures were 0.09 (inactive) and -0.2.
As to `Cc1cc(OCCN2CCCC2)cc(C(C)C)c1`, the z-score (OD600 30 h) was -1.32 (inactive) and the z-score under setting [1] was -1.82.
For `COc1ccc(-c2noc(-c3cccc(OC)c3OC)n2)cc1OC`, in that order: 0.11 (inactive) and 0.39.
For `COc1ccccc1OCc1ccc(C(=O)N2CCN(C)CC2)o1` the same measures were 0.86 (inactive) and 0.24.
For `CC(C)NC(=S)N1CCN(C(c2ccccc2)c2ccccc2)CC1`, in that order: -1.16 (inactive) and -1.01.
On to `COc1ccc(C2=NN(C(=O)c3cccnc3)C(c3ccccc3)C2)cc1` (stereo not drawn), for which the z-score (OD600 30 h) is -0.64 (inactive) and the z-score under setting [1] is -0.53.
For `NS(=O)(=O)c1cc(C(=O)NCCOc2ccccc2)c(Cl)cc1Cl` the same measures were -0.22 (inactive) and -0.02.
As for `Cc1cc(-c2csc(N)n2)c(C)n1-c1ccccc1`, the z-score is 0.37 (inactive) (OD600 30 h) and 0.28 under setting [1].
For `Cc1cccc2cc(CN(Cc3cccs3)C(=S)NCc3ccco3)c(=O)[nH]c12` the same measures were -0.84 (inactive) and -0.86.
For `COc1ccccc1-n1c(C)nc2cc(C(=O)NCc3ccc4c(c3)OCO4)ccc21` the same measures were -0.72 (inactive) and -1.61.
Take `C[C@@H]1NC(=O)c2cc([N+](=O)[O-])cc(F)c2NCCC[C@@H](C(N)=O)NC(=O)[C@H](CC(N)=O)NC1=O`: the z-score was 0.86 (inactive) (OD600 30 h) and 0.49 under setting [1].
As for `COc1ccccc1N1CCN(C(=O)C(=O)N/N=C/c2ccccc2F)CC1`, the z-score is 1.25 (inactive) (OD600 30 h) and 0.28 under setting [1].
For `COc1ccc(OCC(O)CNC(=O)Nc2ccc(Cl)cc2)cc1` (stereo not drawn) the same measures were 0.9 (inactive) and 0.68.
For `O=C(Nc1ccc(CSc2ccccc2)cc1)c1ccc(CN2CCOCC2)cc1`, in that order: -1.65 (inactive) and -1.3.
For `Cc1cccc(Nc2nc3c(S(=O)(=O)c4ccccc4)nnn3c3ccccc23)c1C` the same measures were 2.09 (inactive) and 3.12.
Take `Oc1c(Br)cccc1/C=N/Nc1c(F)c(F)c(F)c(F)c1F`: the z-score was -1.2 (inactive) (OD600 30 h) and -1.07 under setting [1].
For `Cc1ccc(S(=O)(=O)/N=C(/Nc2ccccn2)c2ccc(Cl)cc2)cc1` the same measures were -1.04 (inactive) and -0.87.
For `O=C(CSc1nc2ccccc2c(=O)n1CCCO)N1CCc2ccccc21`, in that order: -1.29 (inactive) and -0.81.
In the case of `C=CCN1C(=O)C(Cc2ccc(OCC)cc2)SC1=Nc1ccc(C(=O)O)cc1` (stereo not drawn), the z-score by setting is: (OD600 30 h) -0.13 (inactive); under setting [1], -0.75.
For `CCCc1cc(=O)[nH]c(SCC(=O)N2CCN(S(=O)(=O)c3ccc(C)cc3C)CC2)n1`, in that order: 0.64 (inactive) and 0.59.
For `CC(C)(C)CC(C)(C)NCC(O)COCCOc1ccc(Br)cc1` (stereo not drawn), in that order: -1.47 (inactive) and -1.24.
For `Cc1cccc(N=C2NN=C(c3c[nH]c4ccccc34)CS2)c1` the same measures were -1 (inactive) and -0.78.
